Each structure is given as a SMILES string. In all, about 190,000 compounds went through this assay and about 1,300 (0.68%) were called active. Cut-off read from the data, not from the text of the source: active = inhibition above about 50%; inactive = the rest. Many of the other results were omitted from the sample, so actives are more common in it than they were.

For orientation: inhibition means the drop in the measured response relative to a control, in per cent.

Sequence of Mannose-6-phosphate isomerase (Homo sapiens) (P34949 whole entry, looked up): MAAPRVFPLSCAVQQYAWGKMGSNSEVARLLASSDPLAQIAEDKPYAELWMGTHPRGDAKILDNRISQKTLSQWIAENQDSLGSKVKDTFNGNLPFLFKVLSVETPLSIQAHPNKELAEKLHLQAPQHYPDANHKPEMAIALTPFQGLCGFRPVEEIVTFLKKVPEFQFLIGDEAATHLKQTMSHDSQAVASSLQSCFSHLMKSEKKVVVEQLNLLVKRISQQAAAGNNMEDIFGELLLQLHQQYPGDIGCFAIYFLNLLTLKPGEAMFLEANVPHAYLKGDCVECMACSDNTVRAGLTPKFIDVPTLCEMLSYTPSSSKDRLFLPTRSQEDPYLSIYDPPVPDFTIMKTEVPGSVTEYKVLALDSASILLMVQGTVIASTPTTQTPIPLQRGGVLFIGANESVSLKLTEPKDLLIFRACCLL

This experiment concerns the target Mannose-6-phosphate isomerase (Homo sapiens) (UniProt P34949). The experiment in a line: human PMI inhibitors, high substrate, primary screen, biochemical, fluorescence intensity, high mannose 6-phosphate (AID 1220). The settings on record: recombinant PMI enzyme, coupled fluorescence intensity; at 20 µM; active compounds read high.
As to `Clc1ccc(-c2ccc(C=Nc3ccc(N4CCOCC4)cc3)o2)c(Cl)c1`, the inhibition was 47.6% (inactive).
On to `COc1cc2ccnc(Cc3cccc(OC)c3OC)c2cc1OC`, for which the inhibition is 44.9% (inactive).
Regarding `FC(F)Oc1ccc(/C=N/c2c(-c3ccc(OC(F)F)cc3)nc3n2CCS3)cc1`, the inhibition is 1.9% (inactive).
With `CC1(C)C(=O)Nc2ccccc2N1C(=O)COc1cccnc1[N+](=O)[O-]`, the inhibition is -1.5% (inactive).
In the case of `CCOC(=O)C1(Cc2ccc(Cl)cc2)CCN(CCCn2cccn2)CC1`, the inhibition was 3.5% (inactive).
As for `C=CCn1c(Cc2ccc(OC)cc2)nnc1SCC(=O)NCCc1ccccc1`, the figure is -0.7% (inactive); as for `CCOC(=O)C1CCN(C(=S)Nc2cccc(C)c2C)CC1`, 52.8% (active); as for `N#CC1=C(N)Oc2[nH]c(=S)[nH]c(=O)c2C12C(=O)Nc1ccccc12` (centres undefined), 46.2% (inactive).
`O=C(/C=C/c1ccc(-c2ccccc2[N+](=O)[O-])o1)c1ccc(Br)cc1`: the inhibition was -32.8% (inactive).
As for `O=C(c1cc(-c2ccco2)on1)N1CCOCC1`, the inhibition is 26.3% (inactive).
The value for `CC(=O)OCCNc1cc(SCc2ccco2)c2nonc2c1[N+](=O)[O-]` was 45.7% (inactive); that for `COc1ccc(S(=O)(=O)Nc2ccc(O)c(Sc3ncn[nH]3)c2)cc1` was 13% (inactive).
Consider `CCCCNC(=O)N(C)c1nc2ccccc2s1`, for which the inhibition is -3.1% (inactive).
Consider `Cc1ccccc1CSCCC(=O)NCCc1ccccc1`, for which the inhibition was -6.4% (inactive).
Turning to `COc1cccc(OC)c1C(=O)NC(=S)Nc1ccc2oc(=O)ccc2c1`, the inhibition is 10.5% (inactive).
Turning to `Cn1ccc(C(=O)OCC(=O)Nc2cccc3ccccc23)n1`, the inhibition was 0.8% (inactive).
In the case of `Cc1cc(=O)oc(C)c1C(=O)OCC(=O)c1ccc2ccccc2c1`, the inhibition is -11.8% (inactive).
As to `Cc1cc(N2CCCCC2)ccc1[N+](=O)[O-]`, the inhibition is 44.8% (inactive).
Turning to `COc1cc(C2C(C#N)=C(C)NC3=C2C(=O)CC(C)(C)C3)ccc1O` (centres undefined), the inhibition is 3.8% (inactive).
In the case of `O=[N+]([O-])c1cc2c(cc1/C=N/n1cnnc1)OCO2`, the inhibition was 13% (inactive).
`COc1ccc(N=Cc2cc(Cl)ccc2O)cc1Cl`: the inhibition was 40.6% (inactive).
In the case of `Cc1ccc(N=Cc2cc(Br)cc(Cl)c2O)cc1`, the inhibition was 50.8% (active).
As for `Nc1nc(SCC(=O)NCCO)nc2sc3c(c12)CCCC3`, the figure is 5.1% (inactive); as for `CC(C)c1ccccc1NC(=O)COC(=O)CNC(=O)c1ccc(Br)cc1`, 4.8% (inactive); as for `CCN1C(=O)c2cccc3c(NC(=O)c4ccccc4)ccc1c23`, 27.7% (inactive).
Turning to `COc1ccc(NC(=S)N(CCN2CCOCC2)Cc2cc3cc4c(cc3[nH]c2=O)OCO4)cc1`, the inhibition is 14.7% (inactive).
Take `O=C1C(Nc2ccc(O)cc2)=C/C(=N/S(=O)(=O)c2cccs2)c2ccccc21`: the inhibition was 47.6% (inactive).
For `CCCN1C2CCCC1CC(NC(=O)c1ccccc1OCC)C2` (centres undefined), the inhibition was 0% (inactive).
`O=C1C2C3C=CC(C3)C2C(=O)N1CNc1ccc(O)cc1` (centres undefined): the inhibition was 58.4% (active).
Take `Cc1cc(N=Cc2c(O)ccc3ccccc23)no1`: the inhibition was 66.9% (active).
Consider `Cc1cccc(NC(=O)C2(c3ccccc3)CCOCC2)c1`, for which the inhibition is -5.7% (inactive).
`CCN(CC(=O)Nc1cccc(C(C)=O)c1)S(=O)(=O)c1ccc(C)cc1`: the inhibition is -6.4% (inactive).
As for `c1ccc2c(c1)nc1sccn12`, the inhibition was -4.9% (inactive).
As to `Nc1nc(-c2ccc(Cl)cc2)c(S(=O)(=O)c2ccccc2)s1`, the inhibition was -1.5% (inactive).
In the case of `COc1ccc2c(c1)-c1nc(NC(=O)c3cccs3)sc1CC2`, the inhibition is -22.3% (inactive).
`N#C/C(=C1\C(=O)Nc2c(Cl)cc(Cl)cc21)c1nnc2n1CCCCC2`: the inhibition is 51% (active).
For `COc1ccc(OC)c(N=c2ssnc2Cl)c1`, the inhibition is 67.4% (active).
With `Nn1c(SCc2ccccn2)nncc1=O`, the inhibition is -1.6% (inactive).
Turning to `COc1ccc(C(=O)/C=C/c2ccccc2)c(OC)c1`, the inhibition is 1.9% (inactive).
For `Cc1oc(/N=C/c2ccc(Cl)cc2Cl)c(C#N)c1C`, the inhibition is -5.8% (inactive).
As for `CCOc1cc(N2CCOCC2)c(OCC)cc1NC(=O)c1cc(C)cc(C)c1`, the figure is 40.8% (inactive); as for `Cc1ccc(CN2CCN(/N=C/c3ccc(Cl)c([N+](=O)[O-])c3)CC2)cc1`, 15.3% (inactive); as for `CC(C)(C)NC(=O)NC(=O)CN1CCN(c2ccc(O)cc2)CC1`, 62.6% (active).
Regarding `O=[N+]([O-])c1cccnc1NCc1cccs1`, the inhibition is 3.1% (inactive).
In the case of `CC(=O)c1cccc(NC(=O)c2ccco2)c1`, the inhibition was 2.7% (inactive).
Turning to `CN1/C(=C\C(=O)c2ccco2)c2ccccc2CC1(C)C`, the inhibition was -4.8% (inactive).
Regarding `Cc1ccc(O)c(CNc2ccccn2)c1`, the inhibition is -7.2% (inactive).
As to `CCN1CCN(C2=CC3=CC(=C(C#N)C#N)CCC3CC2)CC1` (centres undefined), the inhibition is 59.6% (active).
In the case of `COc1ccc2nc(N3CCC(O)CC3)c(C#N)cc2c1`, the inhibition was 51.2% (active).
Consider `O=C1c2cccc3cccc(c23)C(=O)N1c1nccs1`, for which the inhibition is 8.2% (inactive).
For the molecule `CNc1oc(-c2ccc(Cl)cc2)nc1C#N`, the inhibition was 0.9% (inactive).
In the case of `CN1CCOCCOCCN(C)C(=O)N2CCOCCOCCN(CCOCC2)C1=O`, the inhibition is 3% (inactive).
Regarding `CCN1CCc2c(C#N)c(N3CCOCC3)nc(N3CCOCC3)c2C1`, the inhibition was -3% (inactive).
Consider `CCC1Cc2c(nc(N)c3c(N)nc(N4CCOCC4)c(C#N)c23)O1` (centres undefined), for which the inhibition is 61.5% (active).
The value for `CCC(NC(=O)CCc1ccccc1)c1ccccc1` (centres undefined) was 0.5% (inactive); that for `COc1cccc(=O)c2c(C)n(C)c(C)c12` was -5% (inactive); that for `CS(=O)(=O)c1ccc2nc(N)sc2c1` was 6.1% (inactive).
As for `NC(=O)C1CCN(C(=O)C2CCN(S(=O)(=O)c3ccccc3)CC2)CC1`, the inhibition was 5% (inactive).
The value for `O=C(Nc1ccc2oc(Cc3ccc(Cl)cc3)nc2c1)c1cccnc1` was 7.7% (inactive).
Consider `CCOc1cc(-c2noc(CCCC(N)=O)n2)cc(Br)c1OC`, for which the inhibition is 15.3% (inactive).
`O=C(NCc1cccnc1)Nc1cccc(F)c1`: the inhibition was -2.6% (inactive).
Turning to `O=[N+]([O-])c1cc2oc3c(c2c(C=NCc2ccccc2)c1O)CCCC3`, the inhibition is 50.7% (active).
Consider `CCC(C)NC(=O)C1CCCCN1S(=O)(=O)c1ccc(F)cc1` (centres undefined), for which the inhibition is -2.3% (inactive).
Take `Cc1c(C(N)=O)sc2ncn(CC(=O)NCCc3ccccc3)c(=O)c12`: the inhibition is -8.4% (inactive).

Source of the values: PubChem BioAssay AID1220 (Sanford-Burnham Center for Chemical Genomics, 2008).
